{
  "source": "the supplement of paper PMC13380429",
  "note": "Counter-ions that a name gives are not always drawn. Values without a mark were called inactive.",
  "data": [
    {"tested_on": "Vero E6 infected with SARS-CoV-2", "assay": "inhibition of SARS-CoV-2 cytopathic effect; higher = more antiviral protection, active = above 15", "conditions": "1 nM; 48 h", "units": {"inhibition of SARS-CoV-2 cytopathic effect": "%"}, "values": [
      {"smiles": "CC(=O)N(c1onc(C)c1C)S(=O)(=O)c1ccc(N)cc1", "note": "[sulfisoxazole-acetyl]", "inhibition of SARS-CoV-2 cytopathic effect": -4.04},
      {"smiles": "CCN(CC)CCCCN1c2ccccc2Oc2ccc(Cl)cc21", "inhibition of SARS-CoV-2 cytopathic effect": 0.59},
      {"smiles": "COC1=C2C[C@@H](C)C[C@H](OC)[C@H](O)[C@@H](C)/C=C(\\C)[C@H](OC(N)=O)[C@@H](OC)/C=C\\C=C(/C)C(=O)NC(=CC1=O)C2=O", "note": "[geldanamycin]", "inhibition of SARS-CoV-2 cytopathic effect": 1.08},
      {"smiles": "CO/N=C(\\C(=O)N[C@@H]1C(=O)N2C(C(=O)O)=C(Cn3ccc(=N)n3CCO)CS[C@H]12)c1csc(N)n1", "note": "[Cefoselis sulfate]", "inhibition of SARS-CoV-2 cytopathic effect": 0.33},
      {"smiles": "COc1cc2c(cc1OC)-c1c/c(=N\\c3c(C)cc(C)cc3C)n(C)c(=O)n1CC2", "note": "[trequinsin]", "inhibition of SARS-CoV-2 cytopathic effect": 1.9},
      {"smiles": "N[C@@H]1CCCN(c2c(/C=C3\\SC(=O)NC3=O)cccc2-c2ccccc2)C1", "inhibition of SARS-CoV-2 cytopathic effect": 3.5},
      {"smiles": "COc1ccc(N2CCOCC2)c2sc(NC(=O)N3CCC(C)(O)CC3)nc12", "note": "[tozadenant]", "inhibition of SARS-CoV-2 cytopathic effect": 1.95},
      {"smiles": "CC(C)n1nccc1-c1ncccc1COc1cccc(O)c1C=O", "note": "[voxelotor]", "inhibition of SARS-CoV-2 cytopathic effect": -1.1},
      {"smiles": "CCN(CC)CCOc1ccc(Nc2ncc3cc(-c4c(Cl)cccc4Cl)c(=O)n(C)c3n2)cc1", "inhibition of SARS-CoV-2 cytopathic effect": -0.79},
      {"smiles": "O=C(c1ccc(CN2CCOCC2)cc1)N1CCN(C2CC2)CC1", "note": "[bavisant]", "inhibition of SARS-CoV-2 cytopathic effect": 0.41},
      {"smiles": "Cc1cc2nc3c(=O)[nH]c(=O)nc-3n(C[C@H](O)[C@H](O)[C@H](O)COP(=O)(O)O)c2cc1C", "note": "[riboflavin-5-phosphate-sodium]", "inhibition of SARS-CoV-2 cytopathic effect": 0.5},
      {"smiles": "COc1nc(N)nc2c1ncn2[C@@H]1O[C@H](CO)[C@@H](O)[C@@H]1O", "note": "[nelarabine]", "inhibition of SARS-CoV-2 cytopathic effect": -1.29},
      {"smiles": "O=C(c1ccc2nccnc2c1)N1CCCCC1", "note": "[ampalex]", "inhibition of SARS-CoV-2 cytopathic effect": -0.24},
      {"smiles": "CCCCNc1ncc2c(-c3ccc(CN4CCN(C)CC4)cc3)cn([C@H]3CC[C@H](O)CC3)c2n1", "inhibition of SARS-CoV-2 cytopathic effect": 1.92},
      {"smiles": "CCN(CC)CCNC(=O)c1ccccc1I", "inhibition of SARS-CoV-2 cytopathic effect": 1.9},
      {"smiles": "CCCN(CCC)S(=O)(=O)c1ccc(C(=O)O)cc1", "note": "[probenecid]", "inhibition of SARS-CoV-2 cytopathic effect": -0.75},
      {"smiles": "Clc1ccc(C2=CCC[C@H]3CC[C@@H]2N3)cn1", "inhibition of SARS-CoV-2 cytopathic effect": -2.02},
      {"smiles": "O=C(CCc1ccc(O)cc1)c1c(O)cc(O)cc1O[C@@H]1O[C@H](CO)[C@@H](O)[C@H](O)[C@H]1O", "note": "[phlorizin]", "inhibition of SARS-CoV-2 cytopathic effect": -2.08},
      {"smiles": "CCCCCCCCCCCCCC(=O)[O-].CCCCCCCCCCCCCC(=O)[O-].N[C@@H]1CCCC[C@H]1N.[Pt+2]", "note": "[miriplatin]", "inhibition of SARS-CoV-2 cytopathic effect": -0.38},
      {"smiles": "O=C(NO)c1cnc(N2CCN(S(=O)(=O)c3ccc4ccccc4c3)CC2)nc1", "inhibition of SARS-CoV-2 cytopathic effect": 1.24},
      {"smiles": "CO/N=C(\\C(=O)N[C@@H]1C(=O)N2C(C(=O)O)=C(CSc3nc(=O)c(O)nn3C)CS[C@H]12)c1csc(N)n1", "note": "[ceftriaxone]", "inhibition of SARS-CoV-2 cytopathic effect": -1.95},
      {"smiles": "C=CC(=O)Nc1cccc(Oc2nc(Nc3ccc(N4CCN(C)CC4)cc3)nc3ccsc23)c1", "note": "[olmutinib]", "inhibition of SARS-CoV-2 cytopathic effect": -1.91},
      {"smiles": "CN1[C@@H]2CC[C@H]1C[C@@H](OC(=O)c1c[nH]c3ccccc13)C2", "note": "[tropisetron]", "inhibition of SARS-CoV-2 cytopathic effect": -1.26},
      {"smiles": "C#C[C@]1(OC(C)=O)CC[C@H]2[C@@H]3CCC4=C[C@@H](OC(C)=O)CC[C@@H]4[C@H]3CC[C@@]21C", "note": "[ethynodiol-diacetate]", "inhibition of SARS-CoV-2 cytopathic effect": 1.35},
      {"smiles": "COC(=O)[C@H](NC(=O)c1cc(-c2ccccc2)nc2ccccc12)c1ccccc1", "inhibition of SARS-CoV-2 cytopathic effect": 2.67},
      {"smiles": "CN(C)[C@@H]1C(O)=C(C(N)=O)C(=O)[C@@]2(O)C(O)=C3C(=O)c4c(O)ccc(Cl)c4[C@@H](O)[C@H]3C[C@@H]12", "note": "[demeclocycline]", "inhibition of SARS-CoV-2 cytopathic effect": 1.68},
      {"smiles": "CC1=C(CC(=O)O)c2cc(F)ccc2/C1=C\\c1ccc([S+](C)[O-])cc1", "note": "(stereo not given) [sulindac]", "inhibition of SARS-CoV-2 cytopathic effect": -0.99},
      {"smiles": "CN1c2c([nH]c(N)nc2=O)NC[C@@H]1CNc1ccc(C(=O)N[C@@H](CCC(=O)O)C(=O)O)cc1", "note": "[metafolin]", "inhibition of SARS-CoV-2 cytopathic effect": 4.85},
      {"smiles": "O=C(Oc1cccc2cccnc12)c1ccccc1", "note": "[benzoxiquine]", "inhibition of SARS-CoV-2 cytopathic effect": 1.28},
      {"smiles": "O=C(O)/C=C/CO", "note": "[trans-4-hydroxycrotonic-acid]", "inhibition of SARS-CoV-2 cytopathic effect": 2.26},
      {"smiles": "CC1(COc2ccc(CC3SC(=O)NC3=O)cc2)CCCCC1", "note": "(stereo not given) [ciglitazone]", "inhibition of SARS-CoV-2 cytopathic effect": -1.15},
      {"smiles": "O=C(Nc1ccc(Oc2ccc(Cl)cn2)c(Cl)c1)c1ccccn1", "inhibition of SARS-CoV-2 cytopathic effect": 0.81},
      {"smiles": "Nc1ncnc2c1ncn2[C@@H]1O[C@H](COP(=O)(O)OP(=O)(O)OP(=O)(O)OP(=O)(O)OC[C@H]2O[C@@H](n3cnc4c(N)ncnc43)[C@H](O)[C@@H]2O)[C@@H](O)[C@H]1O", "note": "[diadenosine-tetraphosphate]", "inhibition of SARS-CoV-2 cytopathic effect": 1.69},
      {"smiles": "CCc1ccc(/C=C2/SC(=S)NC2=O)cc1", "inhibition of SARS-CoV-2 cytopathic effect": -2.34},
      {"smiles": "NS(=O)(=O)c1ccc(C(=O)O)cc1", "note": "[carzenide]", "inhibition of SARS-CoV-2 cytopathic effect": -1.83},
      {"smiles": "CN1C[C@@H]2C[C@H]1CN2c1cc2c(cc1F)c(=O)c(C(=O)O)cn2C1CC1", "note": "[danofloxacin]", "inhibition of SARS-CoV-2 cytopathic effect": 0.88},
      {"smiles": "NNc1nncc2ccccc12", "note": "[hydralazine]", "inhibition of SARS-CoV-2 cytopathic effect": 0.09},
      {"smiles": "COc1cccc(OC)c1OCCNC[C@H]1COc2ccccc2O1", "inhibition of SARS-CoV-2 cytopathic effect": -0.3},
      {"smiles": "COc1cc2c(cc1OC)-c1cc3ccc(OC)c(OC)c3c[n+]1CC2", "note": "[palmatine-chloride]", "inhibition of SARS-CoV-2 cytopathic effect": -2.25},
      {"smiles": "CC(=O)OCC1=C(C(=O)O)N2C(=O)[C@@H](NC(=O)CSc3ccncc3)[C@H]2SC1", "note": "[cephapirin]", "inhibition of SARS-CoV-2 cytopathic effect": -1.67}
    ]}
  ]
}
